From PubChem BioAssay (NCI) come the findings set out here.

This is part of a sample that, as a whole, favours compounds with a hit. Of some 79,000 tested, about 15% had one in any assay. Activity calls are given as the source filed them. Cut-off read from the data, not from the text of the source: active = growth inhibition above about 70%; inactive = the rest.

The experiment can be described thus: NCI Yeast Anticancer Drug Screen. Data for the rad50 strain (AID 155).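 Note: 0% = growth of vehicle-only cultures of the same strain.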 The following applies: S. cerevisiae rad50 strain growth inhibition; at 5.0 µM (retest, dose inferred, filed as 0.5); hits give high values. In outline:
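DNA repair mutant yeast, compound exposure, growth read-out; inhibition is taken relative to vehicle.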
Take `O=C(N/N=C/c1ccccc1O)c1ccccc1-n1cccc1`: the growth inhibition is 52% (inactive).

In the case of `O=C1CN(CCN2CCOCC2)CC(=O)N2Cc3ccccc3CN12`, the growth inhibition was 12% (inactive).

`CCC[CH2][Sn]([CH2]CCC)([NH]c1ncnc2[nH]cnc12)[NH]c1ncnc2[nH]cnc12`: the growth inhibition was 14% (inactive).

On to `Oc1ccc(Br)cc1C=Nc1c(NC2CCCCC2)oc2ccc(Br)cc12`, for which the growth inhibition was -4% (inactive).

Regarding `Cc1cc2c(C(C)C)c(O)c(O)c3coc(/c1=c1/c(C)cc4c(C(C)C)c(=O)c(=O)c5coc1c45)c32`, the growth inhibition was -1% (inactive).

Regarding `O=C1c2ccccc2C(=O)N1/N=C\c1ccccc1[N+](=O)[O-]`, the growth inhibition is 1% (inactive).

With `O[C@H](CNCCS)[C@@H](O)CNCCS`, the growth inhibition is -1% (inactive).

As for `C[C@]12CC[C@H](O)CC1=CC[C@@H]1C2CC[C@]2(C)C(=O)N(N)C(=O)CC12` (stereo partly specified), the growth inhibition was 7% (inactive).

In the case of `O=C(C(/C=N/C(=S)NCc1ccccc1)=C(/O)c1ccccc1)c1ccccc1`, the growth inhibition is 6% (inactive).

As for `C=CC1(c2ccc(-c3ccccc3)cc2)OCCO1`, the growth inhibition was 1% (inactive).

For the compound `C=C1CC(COc2ccc3c(C)cc(=O)oc3c2)(c2ccccc2)OC1=O` (stereo unspecified), the growth inhibition is 32% (inactive).

`CN(C)CCCNc1c2ccccc2nc2ccc([N+](=O)[O-])cc12`: the growth inhibition is 16% (inactive).

Consider `CN1CCC(OC(=O)c2ccc3ncccc3c2)CC1`, for which the growth inhibition is -6% (inactive).

For `COc1ccc(/C=C2/C(=O)N(C(=O)c3ccccc3O)N=C2C)cc1OC`, the growth inhibition was 13% (inactive).

Consider `CC1([N+](=O)[O-])C(=O)C2(N3CCOCC3)CCCC2C1c1ccccc1` (stereo unspecified), for which the growth inhibition is -9% (inactive).

As for `COc1ccc(C2=C(Cl)C(=O)N(c3ccc(C)cc3)C(=O)C2(Cl)Cl)cc1`, the growth inhibition is 14% (inactive).
